# Results published in publication PMC7819943, “Rice protein-binding microarrays: a tool to detect cis-acting elements near promoter regions in rice”.
# Over roughly 39,000 sequences, “fluorescence intensity (a.u.)” has its median near 4,300; the highest 2% begin near 39,000. For the sample, the highest values were picked, then their nearest neighbours and some sequences at random.
# Target: T1, OsSMF1 (Oryza sativa, UniProt Q6ZLB0 1-436)
# T1 sequence: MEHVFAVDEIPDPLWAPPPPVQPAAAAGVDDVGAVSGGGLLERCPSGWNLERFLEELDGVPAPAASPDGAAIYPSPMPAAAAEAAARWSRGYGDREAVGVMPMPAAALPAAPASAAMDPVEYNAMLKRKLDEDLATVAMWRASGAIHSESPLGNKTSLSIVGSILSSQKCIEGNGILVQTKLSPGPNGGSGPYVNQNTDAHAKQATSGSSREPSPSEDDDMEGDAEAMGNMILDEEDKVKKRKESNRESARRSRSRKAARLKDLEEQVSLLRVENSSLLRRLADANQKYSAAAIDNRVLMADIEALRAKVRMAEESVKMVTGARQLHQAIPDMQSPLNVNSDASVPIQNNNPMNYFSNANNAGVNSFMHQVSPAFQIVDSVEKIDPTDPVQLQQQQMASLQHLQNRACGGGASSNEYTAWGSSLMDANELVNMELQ
# Experiment: protein-binding microarray (RPBM); PBS, 2% BSA, 51.3 ng/ul salmon testes DNA, 50 uM zinc acetate, 200 nM TF, 25 C, 1 h; high values mean tight binding
# Conditions: protein: recombinant; tags: N-terminal polyhistidine and DsRed monomer fusion (pET32a); chain copies: 2; label: CyDye5-dUTP incorporated in the synthesized complementary strand; 3' TTTTT single-stranded linker to array surface; dsDNA, one strand shown
# Procedure, shortened: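 Transcription factors, each fused N-terminally to a polyhistidine tag and DsRed, were expressed in E. coli BL21-CodonPlus and purified on Ni–NTA. A custom Agilent array was made double-stranded by primer extension with Cy5-dUTP and blocked with 2% BSA. It was incubated with 200 nM protein in PBS, 2% BSA, salmon testes DNA and 50 µM zinc acetate at 25 °C for 1 h, then washed. The binding signal is per-feature fluorescence intensity (arbitrary units) read on an Axon 4000B scanner.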
row,Sequence,binding signal
1,TTAGCAACCTATCGTCATAGAGAGACCCAATGAACCCTTGCGGAGTCACCTAGTGCAG,3860 fluorescence intensity (a.u.)
2,CCATTCATGCCCGTGATATCCTGGCTCCACGAGCTCTGCTCGGAGTCACCTAGTGCAG,59000 fluorescence intensity (a.u.)
3,CGTACTCATCTCCTACACATCATCTCCAATTAATCTAATTCGGAGTCACCTAGTGCAG,3180 fluorescence intensity (a.u.)
4,ATAAAAGAGAAGAGCAGCAGGCCAGCTGCAGGACGGACTTCGGAGTCACCTAGTGCAG,3820 fluorescence intensity (a.u.)
5,TGGCATTGACGTGGCGCTTACGTGGCATTATATCTTGAAACGGAGTCACCTAGTGCAG,33400 fluorescence intensity (a.u.)
6,GCAACAGTGTTATGCAACAGTGTCATTCAGTCTCTACACACGGAGTCACCTAGTGCAG,32000 fluorescence intensity (a.u.)
7,CGCAAACATTTTCGGAATATACGAATCCAGCGTTGCACTGCGGAGTCACCTAGTGCAG,3250 fluorescence intensity (a.u.)
8,GGGCGGAGCTAGAATAAAATAAAGGAGGGTTCCACTCGTTCGGAGTCACCTAGTGCAG,23100 fluorescence intensity (a.u.)
9,CACGAGTGCCTCTCCGTCATGCTCCACGACAGCTGCAGCCCGGAGTCACCTAGTGCAG,4760 fluorescence intensity (a.u.)
10,ACCTGTGAATGTCTCTAGTGTGACGACTCTACTTCAGTTTCGGAGTCACCTAGTGCAG,4050 fluorescence intensity (a.u.)
11,TTCCATTTCTTCCCCTCGCCAAGGCGAGGCCGCGAGAGGGCGGAGTCACCTAGTGCAG,9040 fluorescence intensity (a.u.)
12,AGTGGCAGGGGTGTGGGGATTGCCGGCTTGCCGCGGAGGACGGAGTCACCTAGTGCAG,3530 fluorescence intensity (a.u.)
13,AGCTTCAGGAGTTCTTGTCACGTCTCGAGGAAGAGAGGCTCGGAGTCACCTAGTGCAG,3740 fluorescence intensity (a.u.)
14,CCATTGATTGATTATCAGTGGGCGTAATCATCAGTCTAAACGGAGTCACCTAGTGCAG,42100 fluorescence intensity (a.u.)
15,TGTCACGAAAATCTTAATATTCATTTGGAGAAAAGAACGGCGGAGTCACCTAGTGCAG,49000 fluorescence intensity (a.u.)
16,CATTTTGTACTTTGACAAGTATTTAATATTTGCCAGTAGTCGGAGTCACCTAGTGCAG,65100 fluorescence intensity (a.u.)
17,TGACTGCTGGCTCACATCCAGTCATTGGCTTAGCTAGCTGCGGAGTCACCTAGTGCAG,4160 fluorescence intensity (a.u.)
18,CCGGATCGAATTGCCACGTAAGCGTCACGTCACTGCCACACGGAGTCACCTAGTGCAG,17100 fluorescence intensity (a.u.)
19,ACAGGCGAGGGTGGAACCCCGCGTGGCGAGAGCGTTGCGGCGGAGTCACCTAGTGCAG,4270 fluorescence intensity (a.u.)
20,TCCTTCGATTCCAAGCATATAGTAATATATGACACGATGCCGGAGTCACCTAGTGCAG,5000 fluorescence intensity (a.u.)
21,TCGGCAAGCTGAGACGGCTAGTGAACCTATCAGCCATCAGCGGAGTCACCTAGTGCAG,15900 fluorescence intensity (a.u.)

row,Sequence,binding signal
1,GCTTTACGTCTTGTGTGGAAGAAAGCGGAAAACTATCCAGCGGAGTCACCTAGTGCAG,3540 fluorescence intensity (a.u.)
2,GGTCGACCCACCGTCTGCCACGTCAGCTTGCTGCCCACCACGGAGTCACCTAGTGCAG,48400 fluorescence intensity (a.u.)
3,CGCGATCCTGACAGTATATTCTATCTTTGACACAGTCTGACGGAGTCACCTAGTGCAG,3320 fluorescence intensity (a.u.)
4,GTCAGTGTGGCCACGTCAGCATCCTCTCTTTTCCTCTCTTCGGAGTCACCTAGTGCAG,40800 fluorescence intensity (a.u.)
5,TTATTATTATTGGATGGTTAGATGACAAATCCAACCTCACCGGAGTCACCTAGTGCAG,3640 fluorescence intensity (a.u.)
6,CCCTAGTCTCCTCCCTTGTACATAGGCAAATCCATACGCACGGAGTCACCTAGTGCAG,3640 fluorescence intensity (a.u.)
7,CATTGGTGGCGTAATGTGGTTGTTAGTGATTTGTTGCACCCGGAGTCACCTAGTGCAG,3460 fluorescence intensity (a.u.)
8,TTGCTTGCGAGCAAAGGTGGAGTTCATGCCCTCATCATATCGGAGTCACCTAGTGCAG,3710 fluorescence intensity (a.u.)
9,TTATTCATACATGTCACTGCCAGGCTGCTGTCTACTTCTTCGGAGTCACCTAGTGCAG,4950 fluorescence intensity (a.u.)
10,GTGTGATTATCTTCTCCATACCATCTCGTGCTACATGCGCCGGAGTCACCTAGTGCAG,40000 fluorescence intensity (a.u.)
11,GCAGTGGCTAAGCTTAAGCTCAGGTATGATGACTCGTTGGCGGAGTCACCTAGTGCAG,3610 fluorescence intensity (a.u.)
12,GGCGGCACAGGTCGCCGTCGTCGCCACCGACGCGGCGTCGCGGAGTCACCTAGTGCAG,3730 fluorescence intensity (a.u.)
13,GATTAATTGATTTATTTCTTTCTGCTTTACCCGGTCGCCACGGAGTCACCTAGTGCAG,19200 fluorescence intensity (a.u.)
14,ACTAAGCTGCCACGTGGATGCCACGTCAGCGAAAACCACCCGGAGTCACCTAGTGCAG,61800 fluorescence intensity (a.u.)
15,CTAATGGGACTGCTGCTACCCTATCTTTAGTCCGGGACTACGGAGTCACCTAGTGCAG,3270 fluorescence intensity (a.u.)
16,GCCAGGTGGGCTGGCGCTGAGTGTCCCACGGTCAGCGCCACGGAGTCACCTAGTGCAG,4010 fluorescence intensity (a.u.)
17,GCGCCCCATCCACGCGTCATGCATCCACGTCGGGGCTGCACGGAGTCACCTAGTGCAG,11600 fluorescence intensity (a.u.)
18,AAACAAAGTGGCACAGATAAAATGGAACATAGAAGTGGCACGGAGTCACCTAGTGCAG,40700 fluorescence intensity (a.u.)
19,ATTGAAGCCTATTTATTGGTAATACGTAATCTAGATTTGACGGAGTCACCTAGTGCAG,3700 fluorescence intensity (a.u.)
20,CTAAAACCACATATAAGGAGTGTCCTGTAGCAAAATTTCCCGGAGTCACCTAGTGCAG,4200 fluorescence intensity (a.u.)
21,AAACACTGAAATTTTAGCATCACGAAGTTCTCACCGAGACCGGAGTCACCTAGTGCAG,5200 fluorescence intensity (a.u.)
